Test results from the supplement of paper PMC7595190.

Test system: MV4-11
Assay: CellTox Green cytotoxicity fluorescence relative to DMSO vehicle (fold of vehicle RFU); higher = more cell death (loss of membrane integrity), active = 2 or more
Protocol: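 Paediatric AML cell lines (MV4-11, CMK, Kasumi-1; 4x10^4 cells/well, 96-well) treated with single compounds from the Selleckchem apoptosis library at 0.01, 0.1 and 1 µM. Cytotoxicity was read with CellTox Green (RFU, Ex 485/Em 520) at 24, 48 and 72 h and normalised to the 0.1% DMSO vehicle. Normalised RFU >= 2 was taken as a successful, cell-killing treatment.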

Measured: CellTox Green cytotoxicity fluorescence

Cc1cc2c(C(C)C)c(O)c(O)c(C=O)c2c(O)c1-c1c(C)cc2c(C(C)C)c(O)c(O)c(C=O)c2c1O
inactive: 0.01 µM, 24 h 0.979 | 0.01 µM, 48 h 1 | 0.01 µM, 72 h 1 | 0.1 µM, 24 h 1 | 0.1 µM, 48 h 1 | 0.1 µM, 72 h 0.993 | 1 µM, 24 h 0.973 | 1 µM, 48 h 0.959 | 1 µM, 72 h 1.02
